36 molecules from PubChem BioAssay (NCATS) can be followed below.

Results filed as inconclusive are left out. Activity calls are given as the source filed them. Calls come from the whole dose curve; as a rule, active = well fitted curve in the direction sought with a large enough effect; inconclusive = small, poorly fitted or top-dose-only effect, or another doubt; inactive = no such curve, though single readings can be large; an effect the other way counts as inactive or inconclusive. Residues, ends and D or L forms follow the SMILES beside them. *: point of attachment. Cbz = O=C(OCc1ccccc1)*
% is set by controls: 0 for no effect and ±100 for the full control effect.

In one test the target is Thioredoxin reductase 1, cytoplasmic (Rattus norvegicus) (UniProt O89049). The test is described as follows: qHTS Assay for Inhibitors of Mammalian Selenoprotein Thioredoxin Reductase 1 (TrxR1) (AID 488773).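 Note: drop in NADPH fluorescence over an 8 min run after selenite addition; nearly all actives have a fitted effect of over 40% in size.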 The following applies: purified TrxR1 enzyme activity; Potency: inhibition; series mostly up to 57.1 µM; activity change, negative = inhibition: at the top concentration. Put shortly: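 Inhibition is scored from the loss of NADPH fluorescence between first and last reads of an 8-min kinetic run. Selenite (400 uM) was the substrate, added after 15 min compound preincubation at room temperature.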
Sequence of Thioredoxin reductase 1, cytoplasmic (Rattus norvegicus) (O89049 whole entry, looked up): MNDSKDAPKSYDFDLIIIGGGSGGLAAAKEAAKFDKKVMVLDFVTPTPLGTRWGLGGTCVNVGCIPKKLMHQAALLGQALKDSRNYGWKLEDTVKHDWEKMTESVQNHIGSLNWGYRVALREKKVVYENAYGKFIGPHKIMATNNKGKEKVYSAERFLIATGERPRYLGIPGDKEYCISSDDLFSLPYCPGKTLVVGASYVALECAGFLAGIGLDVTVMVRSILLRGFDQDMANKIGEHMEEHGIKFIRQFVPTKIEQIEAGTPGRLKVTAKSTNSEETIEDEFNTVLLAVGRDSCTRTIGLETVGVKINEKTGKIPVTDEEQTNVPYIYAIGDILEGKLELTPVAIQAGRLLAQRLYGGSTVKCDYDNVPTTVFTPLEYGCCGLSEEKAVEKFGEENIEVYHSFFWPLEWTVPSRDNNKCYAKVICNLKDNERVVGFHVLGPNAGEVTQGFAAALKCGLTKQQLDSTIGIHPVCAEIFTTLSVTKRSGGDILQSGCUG
With `N=C(N)c1ccc(OCCCCCOc2ccc(C(=N)N)cc2)cc1` (tested in a mixture with another compound), the “activity change, negative = inhibition” value is 3.03% (inactive). Same read-out and setting: as for `CC(O)C(O)[C@H]1CNc2nc(N)[nH]c(=O)c2N1` (stereo partly drawn), the figure is 35.6% (inactive); as for `Cc1nc2c(OCc3ccccc3)cccn2c1CC#N`, -9.61% (inactive).

As to `O=C(O)C1=CCCN(CCON=C(c2ccccc2)c2ccccc2)C1`, the “activity change, negative = inhibition” value is -4.4% (inactive). In the case of `CC(=O)SC1CC2=CC(=O)CC[C@]2(C)C2CC[C@@]3(C)C(CC[C@@]34CCC(=O)O4)C12` (stereo partly drawn), the “activity change, negative = inhibition” value was -10.9% (inactive).

On to `COc1ccc(CCn2nnnc2C2(c3ccc(C)cc3)CC2)cc1`, for which the “activity change, negative = inhibition” value is -1.73% (inactive). For `CC(C)[C@@H]1CC[C@@H](C)C[C@@H]1P(=O)(c1ccccc1)c1ccccc1`, the “activity change, negative = inhibition” value was -0.191% (inactive).

For `CCCCOc1cc(CC2CNC(=O)N2)ccc1OC` (stereo not drawn), the “activity change, negative = inhibition” value was 0.524% (inactive). The same measure, in the same setting: as for `O=c1cc(O)cc(/C=C/c2ccc(O)c(O)c2)o1`, the figure is -15.7% (inactive); as for `Nc1ncnc2c1ncn2C1CCCO1` (stereo not drawn), 22.4% (inactive); as for `O=C(O)C1=CC(=C(c2ccc(O)c(C(=O)O)c2)c2ccc(O)c(C(=O)O)c2)C=CC1=O`, -11.2% (inactive). On the same count and under the same terms, the value for `CCCn1c(=O)c(C)cn2nc(N)nc12` was 74.1% (inactive); that for `C=CC1(C)CC(=O)C2(O)C(C)(O1)C(OC(C)=O)C(O)C1C(C)(C)CCC(O)C12C` (stereo not drawn) was 2.18% (inactive).

For `CC(C)C[C@H](NC(=O)C1OC1C(=O)O)C(=O)NCCCCN=C(N)N` (stereo partly drawn), the “activity change, negative = inhibition” value was -23.7% (inactive).

As to `O=C(O)CCC/C=C\C[C@@H]1[C@@H](/C=C/[C@H](O)C2Cc3ccccc3C2)[C@@H](F)C[C@@H]1O`, the “activity change, negative = inhibition” value is 1.74% (inactive).

In the case of `CC(C)[C@H](NC(=O)OCc1ccccc1)C(=O)N[C@H](C=O)Cc1ccccc1` (Cbz-Val-Phe-aldehyde), the “activity change, negative = inhibition” value was 3.33% (inactive). Still for that read-out and setting: as for `NC(=Nc1ccccc1)NC(=O)c1nc(Cl)c(N)nc1N`, the figure is 0.818% (inactive). Same read-out and setting: as for `N[C@H](C(=O)O)[C@H](Cc1ccccc1)C(=O)O`, the figure is -11.2% (inactive).

Regarding `CC(=O)O[C@H]1Cc2ccccc2N(C(N)=O)c2ccccc21`, the “activity change, negative = inhibition” value was 2.41% (inactive). Same read-out and setting: the value for `NC[C@@H]1O[C@H](c2ccccc2)Cc2c1ccc(O)c2O` was -25.1% (inactive); that for `Cc1ccc2c(c1)C(N1CCN(C)CC1)=Nc1cccnc1N2` was 0.688% (inactive); that for `NS(=O)(=O)c1cccc2c1c([N+](=O)[O-])cc1nc(O)c(O)nc12` was -7.73% (inactive). With `Nc1nc2c(nc(Br)n2C2OC3COP(=O)(O)O[C@@H]3C2O)c(=O)[nH]1` (stereo partly drawn), the “activity change, negative = inhibition” value was -3.89% (inactive). Same read-out and setting: as for `NCC(O)C1CCCCCCC1` (stereo not drawn), the figure is -3.85% (inactive); as for `CCN(c1nc(N)c(C(=O)N=C(N)N)nc1Cl)C(C)C`, -12.5% (inactive). On the same count and under the same terms, the value for `O=c1ccc2c(OCCCCc3ccccc3)c3ccoc3cc2o1` was -3.5% (inactive); that for `CC(C)NC[C@H](O)COc1cccc2ccccc12` was 2.62% (inactive); that for `CN1CC(O)C(O)C(O)C1CO` (stereo not drawn) was -1.33% (inactive). Consider `CCCCCCCCCCCCCCSCC(=O)O`, for which the “activity change, negative = inhibition” value is -16.2% (inactive).

As to `CCCCCCC/C=C\CCCCCCCCC(=O)O`, the “activity change, negative = inhibition” value is -0.616% (inactive). As to `Cc1ccc([N+](=O)[O-])cc1S(=O)(=O)N(C)C`, the “activity change, negative = inhibition” value was 5.07% (inactive). Same read-out and setting: the value for `C=C1C[C@@]23CC[C@H]4[C@@](C)(CCC[C@@]4(C)C(=O)O)[C@@H]2CC[C@]1(O)C3` was -10.5% (inactive); that for `O=C(O)c1ccccc1Nc1cccc(OCc2ccc3ccccc3n2)c1` was -9.93% (inactive). With `CCCCCCC(=O)OC1CC(C)(C)NC(C)(C)C1`, the “activity change, negative = inhibition” value was -6.18% (inactive). As for `O=C(O)/C(=C/c1c(C(=O)O)[nH]c2cc(Cl)cc(Cl)c12)c1ccccc1`, the “activity change, negative = inhibition” value was -5.59% (inactive).

In another test the target is Flap endonuclease 1 (Homo sapiens) (UniProt P39748). As to the kind of experiment: qHTS Validation Assay for the Inhibitors of Human Flap endonuclease 1 (FEN1) (AID 488816). Note: potency is the fitted concentration of half-maximal effect. The following applies: FEN1 nuclease activity, fluorogenic DNA substrate; series mostly up to 57.1 µM; activity, negative = inhibition: at the top concentration. The procedure, abridged: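 Enzyme reagent 10 nM; cpds pinned; 15 min RT preinc.; substrate 50 nM final; reads t=0 and 15 min; no-enzyme buffer wells as neg. control; normalized data, 4-parameter Hill fit.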
Sequence of Flap endonuclease 1 (Homo sapiens) (P39748 whole entry, looked up): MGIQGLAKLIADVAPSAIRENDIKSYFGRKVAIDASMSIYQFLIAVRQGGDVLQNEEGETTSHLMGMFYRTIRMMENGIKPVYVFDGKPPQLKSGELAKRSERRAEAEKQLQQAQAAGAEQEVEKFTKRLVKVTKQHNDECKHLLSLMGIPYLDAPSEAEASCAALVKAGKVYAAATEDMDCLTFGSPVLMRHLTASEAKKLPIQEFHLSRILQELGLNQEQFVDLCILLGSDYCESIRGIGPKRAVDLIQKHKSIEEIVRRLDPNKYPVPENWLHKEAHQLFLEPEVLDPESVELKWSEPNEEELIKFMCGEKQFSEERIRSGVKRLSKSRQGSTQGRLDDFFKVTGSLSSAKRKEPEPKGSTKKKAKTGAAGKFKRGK
As for `N=C(N)c1ccc(OCCCCCOc2ccc(C(=N)N)cc2)cc1` (tested in a mixture with another compound), the “activity, negative = inhibition” value was -10.3% (inactive). For `CC(O)C(O)[C@H]1CNc2nc(N)[nH]c(=O)c2N1` (stereo partly drawn), the “activity, negative = inhibition” value was -1.93% (inactive). On the same count and under the same terms, as for `Cc1nc2c(OCc3ccccc3)cccn2c1CC#N`, the figure is -8.58% (inactive). On the same count and under the same terms, the value for `O=C(O)C1=CCCN(CCON=C(c2ccccc2)c2ccccc2)C1` was -6.89% (inactive); that for `CC(=O)SC1CC2=CC(=O)CC[C@]2(C)C2CC[C@@]3(C)C(CC[C@@]34CCC(=O)O4)C12` (stereo partly drawn) was -7.22% (inactive). Take `COc1ccc(CCn2nnnc2C2(c3ccc(C)cc3)CC2)cc1`: the “activity, negative = inhibition” value was -14.5% (inactive). Same read-out and setting: as for `CC(C)[C@@H]1CC[C@@H](C)C[C@@H]1P(=O)(c1ccccc1)c1ccccc1`, the figure is -0.969% (inactive); as for `CCCCOc1cc(CC2CNC(=O)N2)ccc1OC` (stereo not drawn), -2.01% (inactive).

As for `Nc1ncnc2c1ncn2C1CCCO1` (stereo not drawn), the “activity, negative = inhibition” value is -7.59% (inactive). For the molecule `O=C(O)C1=CC(=C(c2ccc(O)c(C(=O)O)c2)c2ccc(O)c(C(=O)O)c2)C=CC1=O`, the Potency is 0.134 µM (active). Consider `CCCn1c(=O)c(C)cn2nc(N)nc12`, for which the “activity, negative = inhibition” value was -5.22% (inactive). Same read-out and setting: the value for `C=CC1(C)CC(=O)C2(O)C(C)(O1)C(OC(C)=O)C(O)C1C(C)(C)CCC(O)C12C` (stereo not drawn) was -2.89% (inactive); that for `CC(C)C[C@H](NC(=O)C1OC1C(=O)O)C(=O)NCCCCN=C(N)N` (stereo partly drawn) was -5.28% (inactive).

Take `O=C(O)CCC/C=C\C[C@@H]1[C@@H](/C=C/[C@H](O)C2Cc3ccccc3C2)[C@@H](F)C[C@@H]1O`: the “activity, negative = inhibition” value is -6.16% (inactive). Still for that read-out and setting: the value for `CC(C)[C@H](NC(=O)OCc1ccccc1)C(=O)N[C@H](C=O)Cc1ccccc1` (Cbz-Val-Phe-aldehyde) was -5.73% (inactive). Same read-out and setting: the value for `NC(=Nc1ccccc1)NC(=O)c1nc(Cl)c(N)nc1N` was -12.9% (inactive); that for `N[C@H](C(=O)O)[C@H](Cc1ccccc1)C(=O)O` was -3.98% (inactive). Turning to `CC(=O)O[C@H]1Cc2ccccc2N(C(N)=O)c2ccccc21`, the “activity, negative = inhibition” value is -4.31% (inactive). With `Cc1ccc2c(c1)C(N1CCN(C)CC1)=Nc1cccnc1N2`, the “activity, negative = inhibition” value is -8.89% (inactive). Same read-out and setting: as for `NS(=O)(=O)c1cccc2c1c([N+](=O)[O-])cc1nc(O)c(O)nc12`, the figure is -18.7% (inactive); as for `Nc1nc2c(nc(Br)n2C2OC3COP(=O)(O)O[C@@H]3C2O)c(=O)[nH]1` (stereo partly drawn), -9.13% (inactive); as for `NCC(O)C1CCCCCCC1` (stereo not drawn), 3.81% (inactive). The same measure, in the same setting: the value for `CCN(c1nc(N)c(C(=O)N=C(N)N)nc1Cl)C(C)C` was -6.87% (inactive). On the same count and under the same terms, as for `O=c1ccc2c(OCCCCc3ccccc3)c3ccoc3cc2o1`, the figure is -15.8% (inactive). As to `Cc1nc(N=Nc2cc(S(=O)(=O)O)c3cc([N+](=O)[O-])cc(S(=O)(=O)O)c3c2)c(COP(=O)(O)O)c(C=O)c1O`, the Potency was 23.8 µM (active). For `CN1CC(O)C(O)C(O)C1CO` (stereo not drawn), the “activity, negative = inhibition” value is -6.3% (inactive).

On to `CCCCCCCCCCCCCCSCC(=O)O`, for which the “activity, negative = inhibition” value was 1.45% (inactive). Same read-out and setting: as for `CCCCCCC/C=C\CCCCCCCCC(=O)O`, the figure is -2.02% (inactive). Still for that read-out and setting: the value for `Cc1ccc([N+](=O)[O-])cc1S(=O)(=O)N(C)C` was -3.65% (inactive). The same measure, in the same setting: as for `C=C1C[C@@]23CC[C@H]4[C@@](C)(CCC[C@@]4(C)C(=O)O)[C@@H]2CC[C@]1(O)C3`, the figure is -3.83% (inactive); as for `O=C(O)c1ccccc1Nc1cccc(OCc2ccc3ccccc3n2)c1`, -12% (inactive). Consider `CCCCCCC(=O)OC1CC(C)(C)NC(C)(C)C1`, for which the “activity, negative = inhibition” value was 0.395% (inactive). Still for that read-out and setting: as for `O=C(O)/C(=C/c1c(C(=O)O)[nH]c2cc(Cl)cc(Cl)c12)c1ccccc1`, the figure is -9.41% (inactive).
